Active and inactive are the calls of the source. How the source made its calls: active means hit-call score of the fitted dose curve at least 0.9, where 1 is the maximum; inactive means score below 0.9.
Columns and labels:
[1] = read-out: Matrix Metallopeptidase 1 (MMP1), MMP1 (gene 4312); assay: BSK_hDFCGF_MMP1: BioMAP Diversity Plus: hDFCGF Assay for Matrix Metallopeptidase 1 (MMP1) Biomarker Activity (AID 2283064); details: primary human foreskin fibroblasts; actives raise or lower the signal
Outline: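 ELISA read-out of MMP1 from human foreskin fibroblasts (primary skin cells), 24 h post-dose. Gain or loss of signal was fitted bidirectionally versus DMSO negative control; cytotoxicity was checked by SRB in parallel cultures.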

[2] = read-out: Vascular cell adhesion molecule 1 (VCAM1), VCAM1 (gene 7412); assay: BSK_hDFCGF_VCAM1: BioMAP Diversity Plus: hDFCGF Assay for Vascular cell adhesion molecule 1 (VCAM1) Biomarker Activity (AID 2283065); details: primary human foreskin fibroblasts; actives raise or lower the signal;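 on AC50: VCAM-1 protein level quantified by ELISA after 24 h chemical exposure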
Outline: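 ELISA readout of VCAM-1 on human dermal fibroblast primary cultures, 24 h after chemical exposure. Gain or loss of signal fitted in both directions against DMSO baseline.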

[3] = read-out: Plasminogen activator inhibitor-1 (PAI1), SERPINE1 (gene 5054); assay: BSK_hDFCGF_PAI1: BioMAP Diversity Plus: hDFCGF Assay for Plasminogen activator inhibitor-1 (PAI1) Biomarker Activity (AID 2283066); details: primary human foreskin fibroblasts; actives raise or lower the signal
Outline: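 Human skin fibroblast cultures receive chemical for 24 h before PAI-1 is measured by ELISA; signal changes are fitted bidirectionally against DMSO-treated wells.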

[4] = read-out: Intercellular Adhesion Molecule 1 (ICAM1), ICAM1 (gene 3383); assay: BSK_KF3CT_ICAM1: BioMAP Diversity Plus: KF3CT Assay for Intercellular Adhesion Molecule 1 (ICAM1) Biomarker Activity (AID 2283067); details: primary human keratinocytes with fibroblasts; actives raise or lower the signal
Outline: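 Cell-surface ICAM-1 was measured by ELISA 24 h after dosing primary human skin keratinocytes co-cultured with fibroblasts. Parallel SRB staining tracked overt cytotoxicity. Gain or loss of signal was fitted relative to DMSO.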

[5] = read-out: Interferon-gamma inducible Protein 10 (IP10), CXCL10 (gene 3627); assay: BSK_KF3CT_IP10: BioMAP Diversity Plus: KF3CT Assay for Interferon-gamma inducible Protein 10 (IP10) Biomarker Activity (AID 2283068); details: primary human keratinocytes with fibroblasts; actives raise or lower the signal
Outline: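 Signal is secreted/surface IP-10 by ELISA in a human primary skin co-culture of keratinocytes and foreskin fibroblasts, taken 24 h post-dosing; DMSO served as negative control.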

[6] = BSK_KF3CT_SRB: Viability Assessment in the BioMAP Diversity Plus: KF3CT Assay (AID 2283069); details: primary human keratinocytes with fibroblasts;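 further: total protein by sulforhodamine B staining as a cytotoxicity measure; read 24 h after compound addition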
Outline: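 SRB read-out at 560 nm (0.1% stain, TCA-fixed cells) gauges overt cytotoxicity in a human skin keratinocyte–fibroblast co-culture 24 h post-dosing. Signal change was fitted bidirectionally relative to DMSO control.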

[7] = read-out: Interleukin-1 alpha (IL1a), IL1A (gene 3552); assay: BSK_KF3CT_IL1a: BioMAP Diversity Plus: KF3CT Assay for Interleukin-1 alpha (IL1a) Biomarker Activity (AID 2283070); details: primary human keratinocytes with fibroblasts; actives raise or lower the signal
Outline: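 Primary skin co-culture (keratinocytes, foreskin fibroblasts), 24 h exposure; ELISA for IL-1a; bidirectional curve fit vs DMSO.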

[8] = read-out: TIMP metallopeptidase inhibitor 2 (TIMP2), TIMP2 (gene 7077); assay: BSK_KF3CT_TIMP2: BioMAP Diversity Plus: KF3CT Assay for TIMP metallopeptidase inhibitor 2 (TIMP2) Biomarker Activity (AID 2283071); details: primary human keratinocytes with fibroblasts; actives raise or lower the signal
Outline: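 Measurements come from ELISA detection of TIMP-2 at 24 hours in a dosed human keratinocyte and foreskin fibroblast co-culture. DMSO serves as negative control and baseline.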

[9] = read-out: C-C motif chemokine 2 (Homo sapiens) (UniProt P13500); assay: BSK_KF3CT_MCP1: BioMAP Diversity Plus: KF3CT Assay for Monocyte Chemoattractant Protein 1 (MCP1/CCL2) Biomarker Activity (AID 2283073); details: primary human keratinocytes with fibroblasts; actives raise or lower the signal
Outline: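 ELISA read-out of MCP-1, 24 h post-dose, in primary human skin keratinocytes co-cultured with fibroblasts. Parallel SRB staining monitors cytotoxicity; changes fitted both directions relative to DMSO.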

[10] = read-out: urokinase plasminogen activator (uPA), PLAU (gene 5328); assay: BSK_KF3CT_uPA: BioMAP Diversity Plus: KF3CT Assay for urokinase plasminogen activator (uPA) Biomarker Activity (AID 2283075); details: primary human keratinocytes with fibroblasts; actives raise or lower the signal
Outline: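 Skin co-culture (keratinocytes + foreskin fibroblasts), human primary; 24 h post-dose; uPA by ELISA; gain/loss fit vs DMSO baseline.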

CD40, CD40 (gene 958) = assay: BSK_LPS_CD40: BioMAP Diversity Plus: LPS Assay for CD40 Biomarker Activity (AID 2283076); details: primary human HUVEC with PBMC; actives raise or lower the signal
Outline: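 In the LPS system of human endothelial cells with peripheral blood mononuclear cells, CD40 levels were read by ELISA 24 h post-treatment. Signal changes in either direction were fitted against the DMSO baseline, with parallel SRB protein staining.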

[11] = read-out: E-selectin (Homo sapiens) (UniProt P16581); assay: BSK_LPS_Eselectin: BioMAP Diversity Plus: LPS Assay for Eselectin Biomarker Activity (AID 2283077); details: primary human HUVEC with PBMC; actives raise or lower the signal
Outline: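 E-selectin ELISA on LPS-stimulated endothelial cell/PBMC co-cultures, read 24 h post-treatment; gains and losses fitted against DMSO. Parallel SRB staining (0.1% SRB after 10% TCA fixation, 560 nm) flags overt cytotoxicity.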

[12] = read-out: Interleukin-8 (IL8), CXCL8 (gene 3576); assay: BSK_LPS_IL8: BioMAP Diversity Plus: LPS Assay for Interleukin-8 (IL8) Biomarker Activity (AID 2283078); details: primary human HUVEC with PBMC; actives raise or lower the signal
Outline: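 ELISA read-out of IL-8 after 24 h chemical treatment of LPS-activated endothelial/PBMC human primary co-cultures. Changes either up or down relative to DMSO; overt cytotoxicity checked by sulforhodamine B staining in parallel wells.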

[13] = BSK_LPS_SRB: Viability Assessment in the BioMAP Diversity Plus: LPS Assay (AID 2283079); details: primary human HUVEC with PBMC;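 further: total protein by sulforhodamine B absorbance as a cytotoxicity measure; measured one day after compound addition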
Outline: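 SRB viability endpoint: cells fixed with 10% TCA, stained with 0.1% SRB, read at 560 nm, 24 h post-dose. HUVEC/PBMC co-culture; signal change in either direction scored relative to DMSO.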

[14] = read-out: Interleukin-1 alpha (IL1a), IL1A (gene 3552); assay: BSK_LPS_IL1a: BioMAP Diversity Plus: LPS Assay for Interleukin-1 alpha (IL1a) Biomarker Activity (AID 2283080); details: primary human HUVEC with PBMC; actives raise or lower the signal
Outline: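 Readout is IL-1a level by ELISA, 24 h post-dose, fitted as gain or loss relative to DMSO. System: LPS-activated human primary co-culture of vascular endothelium and peripheral blood mononuclear cells, with parallel SRB total-protein cytotoxicity.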

[15] = read-out: Monocyte Chemoattractant Protein-1 (MCP1), CCL2 (gene 6347); assay: BSK_LPS_MCP1: BioMAP Diversity Plus: LPS Assay for Monocyte Chemoattractant Protein-1 (MCP1) Biomarker Activity (AID 2283081); details: primary human HUVEC with PBMC; actives raise or lower the signal;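 on AC50: secreted MCP-1 protein quantified by ELISA in culture supernatant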
Outline: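 Secreted MCP-1 read by ELISA at 24 h post-dosing in an LPS-activated co-culture of endothelial cells with peripheral blood mononuclear cells. Fits run in both directions, DMSO as baseline; parallel SRB staining tracks overt cytotoxicity.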

[16] = BSK_LPS_PGE2: BioMAP Diversity Plus: LPS Assay for Prostaglandin E2 (PGE2) Biomarker Activity (AID 2283082); details: primary human HUVEC with PBMC; actives raise or lower the signal
Outline: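 Primary human endothelial cells and blood mononuclear cells, co-cultured with LPS, receive test chemical; PGE2 ELISA follows at 24 h, with SRB-stained parallel cultures flagging cytotoxicity.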

[17] = read-out: Macrophage colony-stimulating factor (MCSF), CSF1 (gene 1435); assay: BSK_LPS_MCSF: BioMAP Diversity Plus: LPS Assay for Macrophage colony-stimulating factor (MCSF) Biomarker Activity (AID 2283083); details: primary human HUVEC with PBMC; actives raise or lower the signal
Outline: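 Bidirectional fitting against DMSO was applied to M-CSF levels read by ELISA at 24 h post-dose. The system pairs human umbilical vein endothelium with peripheral blood mononuclear cells; parallel SRB staining tracked cytotoxicity.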

[18] = read-out: Transforming growth factor beta 1 (TGFb1), TGFB1 (gene 7040); assay: BSK_KF3CT_TGFb1: BioMAP Diversity Plus: KF3CT Assay for Transforming growth factor beta 1 (TGFb1) Biomarker Activity (AID 2283072); details: primary human keratinocytes with fibroblasts; actives raise or lower the signal
Outline: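 TGF-b1 ELISA on a 24 h dosed co-culture of human keratinocytes and foreskin fibroblasts; cytotoxicity tracked in parallel cultures by SRB staining.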

[19] = read-out: Matrix Metallopeptidase 9 (MMP9), MMP9 (gene 4318); assay: BSK_KF3CT_MMP9: BioMAP Diversity Plus: KF3CT Assay for Matrix Metallopeptidase 9 (MMP9) Biomarker Activity (AID 2283074); details: primary human keratinocytes with fibroblasts; actives raise or lower the signal
Outline: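 ELISA read-out of MMP-9 at 24 h post-dosing in a co-culture of human skin keratinocytes and foreskin fibroblasts. Gain or loss of signal was fitted in both directions against DMSO.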

Sequence of E-selectin (Homo sapiens) (P16581 whole entry, looked up): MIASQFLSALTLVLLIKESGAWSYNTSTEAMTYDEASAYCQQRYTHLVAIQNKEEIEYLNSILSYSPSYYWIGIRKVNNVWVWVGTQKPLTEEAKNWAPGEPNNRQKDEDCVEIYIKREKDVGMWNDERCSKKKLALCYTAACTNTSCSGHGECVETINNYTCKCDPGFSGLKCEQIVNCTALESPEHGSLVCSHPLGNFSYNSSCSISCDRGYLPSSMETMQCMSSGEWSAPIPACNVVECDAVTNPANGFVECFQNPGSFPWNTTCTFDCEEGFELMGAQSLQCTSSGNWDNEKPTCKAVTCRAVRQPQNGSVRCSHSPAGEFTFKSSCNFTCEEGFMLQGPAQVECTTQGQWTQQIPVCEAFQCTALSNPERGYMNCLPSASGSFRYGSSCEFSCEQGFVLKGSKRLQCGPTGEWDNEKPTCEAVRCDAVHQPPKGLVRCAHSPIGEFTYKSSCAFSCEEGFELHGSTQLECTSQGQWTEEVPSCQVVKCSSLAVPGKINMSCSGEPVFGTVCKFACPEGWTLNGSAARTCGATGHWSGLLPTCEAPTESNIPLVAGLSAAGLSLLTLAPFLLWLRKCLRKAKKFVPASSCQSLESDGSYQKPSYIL

With `CCOP(=S)(OCC)SCS(=O)(=O)C(C)(C)C` the outcome [1] was “inactive”, the outcome [2] was “inactive” and the outcome [3] was “inactive”. For the same molecule, the outcome [4] was “inactive”, the outcome [5] was “inactive” and the outcome [6] was “inactive”. For the same molecule, the outcome [7] was “inactive”, the outcome [8] was “inactive” and the outcome [9] was “inactive”. For the same molecule, the outcome [10] was “inactive”, the outcome (CD40, CD40 (gene 958)) was “inactive” and the outcome [11] was “inactive”. The outcome [12] was “inactive”, the outcome [13] was “inactive” and the outcome [14] was “inactive”. For the same molecule, the outcome [15] was “inactive”, the outcome [16] was “inactive” and the outcome [17] was “inactive”.
With `CC(C)O.CC(C)O.OCCN(CCO)CCO.OCCN(CCO)CCO.[Ti]` the AC50 [1] was 24.8 µM (active), the outcome [3] was “inactive” and the outcome [4] was “inactive”. For the same molecule, the AC50 [5] was 33.7 µM (active), the outcome [6] was “inactive” and the outcome [7] was “inactive”. The outcome [8] was “inactive”, the outcome [18] was “inactive” and the outcome [9] was “inactive”. For the same molecule, the outcome [19] was “inactive”, the outcome [10] was “inactive” and the outcome (CD40, CD40 (gene 958)) was “inactive”. For the same molecule, the outcome [11] was “inactive”, the outcome [12] was “inactive” and the outcome [13] was “inactive”. For the same molecule, the outcome [14] was “inactive”, the outcome [15] was “inactive” and the outcome [16] was “inactive”. The outcome [17] was “inactive”.
In the case of `Oc1cc(Cl)c(Cl)cc1Cl`, the outcome [1] is reported as “inactive”, the AC50 [3] is reported as 34 µM (active) and the outcome [4] is reported as “inactive”. For the same molecule, the outcome [5] was “inactive”, the outcome [6] was “inactive” and the outcome [7] was “inactive”. For the same molecule, the outcome [8] was “inactive”, the outcome [18] was “inactive” and the AC50 [9] was 20 µM (active). The outcome [19] was “inactive”, the outcome [10] was “inactive” and the AC50 (CD40, CD40 (gene 958)) was 14.1 µM (active). The AC50 [11] was 34.1 µM (active), the AC50 [12] was 32.3 µM (active) and the AC50 [13] was 25.7 µM (active). For the same molecule, the AC50 [14] was 32.6 µM (active), the AC50 [15] was 30.2 µM (active) and the outcome [16] was “inactive”. The AC50 [17] was 20 µM (active).
For `Oc1c(Cl)cc(Cl)cc1Cl`, the outcome [1] was “inactive”, the outcome [2] was “inactive” and the outcome [3] was “inactive”. For the same molecule, the outcome [4] was “inactive”, the outcome [5] was “inactive” and the outcome [6] was “inactive”. For the same molecule, the outcome [7] was “inactive”, the outcome [8] was “inactive” and the outcome [9] was “inactive”. For the same molecule, the outcome [10] was “inactive”, the outcome (CD40, CD40 (gene 958)) was “inactive” and the outcome [11] was “inactive”. For the same molecule, the outcome [12] was “inactive”, the outcome [13] was “inactive” and the outcome [14] was “inactive”. For the same molecule, the outcome [15] was “inactive”, the outcome [16] was “inactive” and the outcome [17] was “inactive”.
With `c1ccc2sc(SNC3CCCCC3)nc2c1` the outcome [1] was “inactive”, the outcome [2] was “inactive” and the outcome [3] was “inactive”. For the same molecule, the outcome [4] was “inactive”, the outcome [5] was “inactive” and the outcome [6] was “inactive”. The outcome [7] was “inactive”, the outcome [8] was “inactive” and the outcome [18] was “inactive”. The outcome [9] was “inactive”, the outcome [10] was “inactive” and the outcome (CD40, CD40 (gene 958)) was “inactive”. For the same molecule, the outcome [11] was “inactive”, the outcome [12] was “inactive” and the outcome [13] was “inactive”. For the same molecule, the AC50 [14] was 30.2 µM (active), the outcome [15] was “inactive” and the outcome [16] was “inactive”. The outcome [17] was “inactive”.
In the case of `CCOP(=O)(OCC)OC(=CCl)c1ccc(Cl)cc1Cl`, the AC50 [1] is reported as 31.5 µM (active), the AC50 [2] is reported as 36.8 µM (active) and the AC50 [3] is reported as 24.7 µM (active). The outcome [4] was “inactive”, the AC50 [5] was 32.8 µM (active) and the AC50 [6] was 35.2 µM (active). The AC50 [8] was 25.7 µM (active), the AC50 [9] was 20 µM (active) and the AC50 [10] was 33.2 µM (active). The AC50 (CD40, CD40 (gene 958)) was 20 µM (active), the outcome [11] was “inactive” and the outcome [12] was “inactive”. For the same molecule, the outcome [13] was “inactive”, the outcome [14] was “inactive” and the outcome [15] was “inactive”. The outcome [16] was “inactive” and the AC50 [17] was 22.5 µM (active).

From PubChem BioAssay (EPA / NIEHS)
